# Reference: PubChem BioAssay (NCATS)
# Results filed as inconclusive are left out. Where a call stands in place of a potency, no number is given. A number with no mark means an inactive call. The source made the active and inactive calls. Calls follow the shape of the dose curve; as a rule, active = well fitted curve in the direction sought with a large enough effect; inconclusive = small, poorly fitted or top-dose-only effect, or another doubt; inactive = no such curve, though single readings can be large; an effect the other way counts as inactive or inconclusive.
# Key:
# [1] = target: Cellular tumor antigen p53 (Homo sapiens) (UniProt P04637); assay: Primary qHTS for small molecule compounds that upregulate eGFP-tagged delta133p53alpha (in N-terminal) cells. (AID 2060322); conditions: NCI-H358 eGFP-delta133p53alpha fluorescence, 24 h; activation: active compounds read high; also: nearly all actives have a fitted effect of over 75% in size; also: potency is read from the fitted curve at half-maximal effect
# Method in brief: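 NCI-H358 cells pre-induced 24 h with 10 ng/ml doxycycline to express N-terminal eGFP-delta133p53alpha, then dosed 24 h at 37C without doxycycline; fixed, Hoechst-stained, GFP intensity by laser scanning cytometry, normalized to DMSO (0%) and 57.5 uM 5-azacytidine (100%).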
# [2] = target: Aldehyde dehydrogenase, mitochondrial (Homo sapiens) (UniProt P05091); assay: qHTS for Inhibitors of the Aldehyde Dehydrogenase Family (ALDH2) Primary screen (AID 2061308); conditions: ALDH2 enzyme inhibition qHTS, 1536-well; series mostly up to 56 µM; also: nearly all actives have a fitted effect of over 55% in size
# [3] = target: Retinaldehyde dehydrogenase 3 (Homo sapiens) (UniProt P47895); assay: qHTS for Inhibitors of the Aldehyde Dehydrogenase Family (ALDH1A3) Primary screen (AID 2061315); conditions: ALDH inhibition qHTS; series mostly up to 56 µM
# Chain of Cellular tumor antigen p53 (Homo sapiens) (P04637 whole entry, looked up): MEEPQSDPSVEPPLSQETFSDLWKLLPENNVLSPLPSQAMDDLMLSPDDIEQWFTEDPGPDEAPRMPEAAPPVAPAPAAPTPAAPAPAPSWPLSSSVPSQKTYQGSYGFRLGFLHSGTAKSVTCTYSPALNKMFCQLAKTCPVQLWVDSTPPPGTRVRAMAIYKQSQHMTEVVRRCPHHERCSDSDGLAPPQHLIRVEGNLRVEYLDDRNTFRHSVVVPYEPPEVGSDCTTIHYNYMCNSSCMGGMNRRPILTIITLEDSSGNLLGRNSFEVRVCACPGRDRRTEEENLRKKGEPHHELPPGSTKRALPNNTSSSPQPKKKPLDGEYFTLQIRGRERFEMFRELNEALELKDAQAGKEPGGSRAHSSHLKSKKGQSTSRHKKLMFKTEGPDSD
SMILES,activation [1] [%],Potency [2],Potency [3],Potency [1],"activity change, negative = inhibition [2]","activity change, negative = inhibition [3]"
O=C1C=CC(O)(/C=C/C(=O)OC[C@H]2O[C@@H](Oc3ccc(O)cc3)[C@H](O)[C@@H](O)[C@@H]2O)C=C1,6.25,inactive,inactive,,,
OC[C@@]1(O)CO[C@@H](OC[C@H]2O[C@@H](OCc3ccccc3)[C@H](O)[C@@H](O)[C@@H]2O)[C@@H]1O,-13.7,inactive,inactive,,,
C=C1CC2OC(=O)C(COC)C2C(OC(=O)/C(C)=C\C)CC2(C)OC1=CC2=O (centres undefined),,inactive,inactive,14.8 µM (active),,
Cc1nc(NC(=O)N2CCCC2C(N)=O)sc1-c1csc(C(C)(C)C)n1 (centres undefined),16.1,inactive,inactive,,,
CC(C(O)c1ccccc1)N(C)CCOC(c1ccccc1)c1ccccc1 (centres undefined),,inactive,inactive,21.9 µM (active),,
CC(C)C(NC(=O)c1ccc(O)cc1)C(=O)N1CCCC1C(=O)Nc1c(O)cccc1C(=O)O (centres undefined),-0.763,inactive,inactive,,,
CC#CCn1c(N2CCCC(N)C2)nc2c1c(=O)n(Cc1nc(C)c3ccccc3n1)c(=O)n2C (centres undefined),5.67,inactive,inactive,,,
C=C[C@H]1[C@H](O[C@@H]2O[C@H](CO)[C@@H](O)[C@H](O)[C@H]2O)OC=C(C(=O)OC)[C@H]1C/C=C(/C=O)[C@@H]1C(C(=O)OC)=CO[C@@H](O[C@@H]2O[C@H](CO)[C@@H](O)[C@H](O)[C@H]2O)[C@@H]1C=C,-22.1,inactive,inactive,,,
COc1cc2ncnc(Nc3ccc(F)c(Cl)c3)c2cc1OCCCN1CCOCC1,-5.67,inactive,inactive,,,
CC(C)C1=CC2C(CC[C@]2(C)O)[C@](C)(O)CC1 (some centres undefined),-6.25,inactive,inactive,,,
CC(C(=O)O)c1ccc(/C=C2\CCCCC2=O)cc1 (centres undefined),-13.4,inactive,inactive,,,
C[C@@H]1O[C@@H](O[C@H]2[C@H](O[C@H]3[C@H](O)[C@@H](C(=O)O)O[C@@H](O[C@H]4CC[C@@]5(C)C(CC[C@]6(C)C5CC[C@]57OC[C@@]8(CCC(C)(C)CC85)[C@H](O)C[C@]76C)C4(C)C)[C@@H]3O[C@@H]3O[C@H](CO)[C@@H](O[C@@H]4OC[C@@H](O)[C@H](O)[C@H]4O)[C@H](O)[C@H]3O)O[C@H](CO)[C@H](O)[C@@H]2O)[C@H](O)[C@H](O)[C@H]1O (some centres undefined),-6.87,,,,5.88% [at 11.2 µM],-5.39% [at 11.2 µM]
O=C1c2c(O[C@@H]3O[C@H](CO)[C@@H](O)[C@H](O)[C@H]3O)cc(O)cc2OC1(O)Cc1ccc(O)cc1 (some centres undefined),,inactive,inactive,10.4 µM (active),,
Cc1cccc(-c2[nH]ncc2-c2ccnc3ccccc23)n1,8.93,inactive,inactive,,,
CC1=CC(=O)C[C@H]2[C@@H]1CC[C@@H](C)[C@]21CO[C@H](c2ccoc2)C1=O,-3.82,inactive,inactive,,,
C=C1/C(=C/C=C2\CCC[C@]3(C)[C@@H]([C@@H](C)OCCC(O)(CC)CC)CC[C@@H]23)C[C@@H](O)C[C@@H]1O,-5,inactive,inactive,,,
COC(=O)C1=CO[C@@H](O[C@@H]2O[C@H](CO)[C@@H](O)[C@H](O)[C@H]2O)[C@@H]2C(CO)=CC[C@]12O,1.79,inactive,inactive,,,
CC(C)c1cc2c(c(O)c1O[C@@H]1O[C@H](CO)[C@@H](O)[C@H](O)[C@H]1O)CC1(O)CCC(O)C(C)(C)C1CC2 (some centres undefined),-22.1,inactive,inactive,,,
Cc1cc(-c2ncc(-c3cccnc3)cc2/C=C/c2ccccc2)cnc1-c1cccnc1,15.7,inactive,inactive,,,
C/C(=C\CCC(C)C1=CCC2(C)OC3=C(CC12)C(=O)C(O)CC3)CO (centres undefined),25.2,inactive,inactive,,,
CCC(C)C(=O)O[C@H]1[C@@H](OC(=O)c2ccoc2)C[C@](C)(O)[C@]23OC(C)(C)[C@H](C[C@H](OC(=O)c4ccoc4)[C@]12COC(C)=O)[C@H]3OC(C)=O (some centres undefined),17.6,inactive,inactive,,,
C=C1CC2C3(C)C(OC(C)=O)CC(=O)OC(C)(C)C3C(O)C(OC(C)=O)C2(C)C2C(=O)OC(C)C(=O)C12C (centres undefined),-19.8,inactive,inactive,,,
O=C(O)/C=C/c1ccc2occc2c1O[C@@H]1O[C@H](CO)[C@@H](O)[C@H](O)[C@H]1O,8.4,inactive,inactive,,,
